Test results: the supplement of paper PMC11732987, “Enantioselective OTUD7B fragment discovery through chemoproteomics screening and high-throughput optimisation” (Communications Chemistry, 2025)
Unmarked numbers belong to inactive results.

Tests used:
Test in all cases: log2 ratio of Biotin-Ahx-Ub-VS probe labelling (fragment/DMSO); higher = less target engagement (more negative = stronger competition), active = hit call of the paper (q ≤ 0.05, log2 ratio ≤ -1)
Settings in all cases: compound concentration: 200 uM; treatment time: 3 h
[1] = molecular target: T1, ALG13 (UniProt Q9NP73)
T1 sequence (whole entry): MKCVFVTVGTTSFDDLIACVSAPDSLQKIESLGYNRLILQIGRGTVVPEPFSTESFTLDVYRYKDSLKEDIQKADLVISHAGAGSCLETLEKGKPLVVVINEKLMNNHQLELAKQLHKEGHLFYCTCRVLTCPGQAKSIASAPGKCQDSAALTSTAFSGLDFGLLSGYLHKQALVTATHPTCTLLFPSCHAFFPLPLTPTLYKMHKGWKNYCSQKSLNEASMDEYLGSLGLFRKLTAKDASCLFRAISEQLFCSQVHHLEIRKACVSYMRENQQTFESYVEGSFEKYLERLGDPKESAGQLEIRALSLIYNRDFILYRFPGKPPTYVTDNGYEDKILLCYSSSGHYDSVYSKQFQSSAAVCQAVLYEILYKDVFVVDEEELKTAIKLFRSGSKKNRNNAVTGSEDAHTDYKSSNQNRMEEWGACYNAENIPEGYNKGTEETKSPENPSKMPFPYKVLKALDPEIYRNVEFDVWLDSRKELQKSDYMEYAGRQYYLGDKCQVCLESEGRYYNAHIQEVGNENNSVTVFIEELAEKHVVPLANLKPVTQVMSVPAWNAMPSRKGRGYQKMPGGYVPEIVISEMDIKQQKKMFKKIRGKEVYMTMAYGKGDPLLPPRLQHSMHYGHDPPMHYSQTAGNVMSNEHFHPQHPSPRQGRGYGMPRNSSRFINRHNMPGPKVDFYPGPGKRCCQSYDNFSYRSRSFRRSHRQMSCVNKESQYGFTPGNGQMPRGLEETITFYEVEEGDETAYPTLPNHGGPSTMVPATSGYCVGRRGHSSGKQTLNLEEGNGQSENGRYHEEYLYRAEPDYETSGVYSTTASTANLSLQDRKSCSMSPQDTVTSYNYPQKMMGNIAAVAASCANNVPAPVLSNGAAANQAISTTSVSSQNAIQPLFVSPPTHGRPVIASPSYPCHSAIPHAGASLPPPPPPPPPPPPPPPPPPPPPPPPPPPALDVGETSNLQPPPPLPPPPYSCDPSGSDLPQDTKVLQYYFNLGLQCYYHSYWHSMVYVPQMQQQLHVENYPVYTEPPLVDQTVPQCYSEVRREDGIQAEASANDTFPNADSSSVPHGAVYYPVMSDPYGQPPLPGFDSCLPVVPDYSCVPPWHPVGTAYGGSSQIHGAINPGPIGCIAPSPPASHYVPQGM
Outline: (§1)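 HEK293T lysate (495 µg per sample, in Tris/CHAPS/IGEPAL buffer with protease inhibitors) was exposed in triplicate for 3 h to fragment at 200 µM or to vehicle, then to Biotin-Ahx-Ub-VS at 0.5 µM final for 1 h. Labelled DUBs were enriched on NeutrAvidin, digested with LysC and trypsin, and analysed by diaPASEF LC-MS/MS. Spectronaut label-free quantities were normalised to the global median, and values are average log2 ratios of fragment over vehicle from an unpaired t-test. Only proteins with ≥2 unique peptides were used.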

[2] = molecular target: ATXN3 (UniProt P54252)
Chain of ATXN3 (P54252 whole entry): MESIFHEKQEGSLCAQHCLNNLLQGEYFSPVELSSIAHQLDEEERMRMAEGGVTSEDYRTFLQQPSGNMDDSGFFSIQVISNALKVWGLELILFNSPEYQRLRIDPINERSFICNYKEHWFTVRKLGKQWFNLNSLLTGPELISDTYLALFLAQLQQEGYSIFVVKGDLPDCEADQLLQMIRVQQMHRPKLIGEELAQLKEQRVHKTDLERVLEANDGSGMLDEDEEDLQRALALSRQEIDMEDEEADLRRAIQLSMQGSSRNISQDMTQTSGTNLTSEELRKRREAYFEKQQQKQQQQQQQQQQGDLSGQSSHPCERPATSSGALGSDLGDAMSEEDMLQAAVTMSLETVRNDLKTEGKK
Outline: as §1

[3] = molecular target: T2, BAP1 (UniProt Q92560)
T2 sequence (whole entry): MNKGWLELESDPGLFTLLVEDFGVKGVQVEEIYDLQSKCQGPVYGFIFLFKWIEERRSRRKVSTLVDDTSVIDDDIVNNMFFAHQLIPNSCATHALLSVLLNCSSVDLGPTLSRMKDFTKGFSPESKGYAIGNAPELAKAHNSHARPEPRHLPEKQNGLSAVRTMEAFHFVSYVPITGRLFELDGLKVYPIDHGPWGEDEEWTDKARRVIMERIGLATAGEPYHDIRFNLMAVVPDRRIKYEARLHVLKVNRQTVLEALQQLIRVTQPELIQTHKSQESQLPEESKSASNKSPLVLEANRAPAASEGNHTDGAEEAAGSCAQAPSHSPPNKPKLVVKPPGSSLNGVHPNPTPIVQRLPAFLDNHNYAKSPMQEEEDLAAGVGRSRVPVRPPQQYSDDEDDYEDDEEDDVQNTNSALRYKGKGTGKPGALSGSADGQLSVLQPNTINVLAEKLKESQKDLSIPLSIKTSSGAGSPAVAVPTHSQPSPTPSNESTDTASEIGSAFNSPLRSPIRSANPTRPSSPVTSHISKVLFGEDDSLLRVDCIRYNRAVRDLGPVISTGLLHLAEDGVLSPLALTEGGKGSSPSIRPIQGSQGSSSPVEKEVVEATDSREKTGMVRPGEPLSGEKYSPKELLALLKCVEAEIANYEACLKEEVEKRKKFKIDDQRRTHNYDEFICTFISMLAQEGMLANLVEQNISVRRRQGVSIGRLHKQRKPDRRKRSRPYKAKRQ
Outline: as §1

[4] = molecular target: EIF3F (UniProt O00303)
Chain of EIF3F (O00303 whole entry): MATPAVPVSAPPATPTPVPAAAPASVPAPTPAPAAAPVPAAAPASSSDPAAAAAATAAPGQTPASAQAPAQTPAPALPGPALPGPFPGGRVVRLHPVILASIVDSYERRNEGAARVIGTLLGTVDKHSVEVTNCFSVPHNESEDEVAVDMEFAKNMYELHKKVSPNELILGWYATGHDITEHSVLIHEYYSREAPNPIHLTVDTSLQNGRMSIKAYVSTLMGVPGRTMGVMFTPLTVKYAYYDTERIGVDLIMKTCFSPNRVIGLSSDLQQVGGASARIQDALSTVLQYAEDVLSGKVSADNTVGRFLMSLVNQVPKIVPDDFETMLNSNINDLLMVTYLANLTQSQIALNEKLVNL
Outline: as §1

[5] = molecular target: EIF3H (UniProt O15372)
Chain of EIF3H (O15372 whole entry): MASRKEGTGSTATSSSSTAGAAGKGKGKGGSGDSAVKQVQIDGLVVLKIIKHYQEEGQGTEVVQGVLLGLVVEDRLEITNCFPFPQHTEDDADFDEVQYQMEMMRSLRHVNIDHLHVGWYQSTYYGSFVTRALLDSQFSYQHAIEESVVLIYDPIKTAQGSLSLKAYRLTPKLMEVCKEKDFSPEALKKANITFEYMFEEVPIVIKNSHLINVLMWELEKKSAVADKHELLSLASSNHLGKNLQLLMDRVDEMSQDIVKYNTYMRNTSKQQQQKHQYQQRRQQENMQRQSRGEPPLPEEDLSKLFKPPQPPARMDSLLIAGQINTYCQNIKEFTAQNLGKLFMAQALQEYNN
Outline: as §1

[6] = molecular target: T3, FAM105A (UniProt Q9NUU6)
T3 sequence (whole entry): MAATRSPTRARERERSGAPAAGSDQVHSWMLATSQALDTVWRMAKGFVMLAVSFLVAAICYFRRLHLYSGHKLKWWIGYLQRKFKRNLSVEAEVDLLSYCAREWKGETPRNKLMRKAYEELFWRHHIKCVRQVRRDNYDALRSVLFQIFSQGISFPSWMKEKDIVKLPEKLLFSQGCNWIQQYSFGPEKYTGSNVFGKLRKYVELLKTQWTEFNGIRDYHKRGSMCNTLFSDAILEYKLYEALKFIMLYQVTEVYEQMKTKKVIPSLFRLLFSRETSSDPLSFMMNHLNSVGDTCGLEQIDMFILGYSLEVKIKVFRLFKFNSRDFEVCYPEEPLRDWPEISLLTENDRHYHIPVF
Outline: as §1

[7] = molecular target: OTUB1 (UniProt Q96FW1)
Chain of OTUB1 (Q96FW1 whole entry): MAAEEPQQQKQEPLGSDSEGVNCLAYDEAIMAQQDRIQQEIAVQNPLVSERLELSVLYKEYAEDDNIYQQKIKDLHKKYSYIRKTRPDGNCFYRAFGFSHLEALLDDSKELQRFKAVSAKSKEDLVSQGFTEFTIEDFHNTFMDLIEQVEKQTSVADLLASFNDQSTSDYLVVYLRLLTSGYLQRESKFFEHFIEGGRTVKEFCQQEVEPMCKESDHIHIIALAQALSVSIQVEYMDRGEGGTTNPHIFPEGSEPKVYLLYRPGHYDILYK
Outline: as §1

[8] = molecular target: T4, OTUD4 (UniProt Q01804)
T4 sequence (whole entry): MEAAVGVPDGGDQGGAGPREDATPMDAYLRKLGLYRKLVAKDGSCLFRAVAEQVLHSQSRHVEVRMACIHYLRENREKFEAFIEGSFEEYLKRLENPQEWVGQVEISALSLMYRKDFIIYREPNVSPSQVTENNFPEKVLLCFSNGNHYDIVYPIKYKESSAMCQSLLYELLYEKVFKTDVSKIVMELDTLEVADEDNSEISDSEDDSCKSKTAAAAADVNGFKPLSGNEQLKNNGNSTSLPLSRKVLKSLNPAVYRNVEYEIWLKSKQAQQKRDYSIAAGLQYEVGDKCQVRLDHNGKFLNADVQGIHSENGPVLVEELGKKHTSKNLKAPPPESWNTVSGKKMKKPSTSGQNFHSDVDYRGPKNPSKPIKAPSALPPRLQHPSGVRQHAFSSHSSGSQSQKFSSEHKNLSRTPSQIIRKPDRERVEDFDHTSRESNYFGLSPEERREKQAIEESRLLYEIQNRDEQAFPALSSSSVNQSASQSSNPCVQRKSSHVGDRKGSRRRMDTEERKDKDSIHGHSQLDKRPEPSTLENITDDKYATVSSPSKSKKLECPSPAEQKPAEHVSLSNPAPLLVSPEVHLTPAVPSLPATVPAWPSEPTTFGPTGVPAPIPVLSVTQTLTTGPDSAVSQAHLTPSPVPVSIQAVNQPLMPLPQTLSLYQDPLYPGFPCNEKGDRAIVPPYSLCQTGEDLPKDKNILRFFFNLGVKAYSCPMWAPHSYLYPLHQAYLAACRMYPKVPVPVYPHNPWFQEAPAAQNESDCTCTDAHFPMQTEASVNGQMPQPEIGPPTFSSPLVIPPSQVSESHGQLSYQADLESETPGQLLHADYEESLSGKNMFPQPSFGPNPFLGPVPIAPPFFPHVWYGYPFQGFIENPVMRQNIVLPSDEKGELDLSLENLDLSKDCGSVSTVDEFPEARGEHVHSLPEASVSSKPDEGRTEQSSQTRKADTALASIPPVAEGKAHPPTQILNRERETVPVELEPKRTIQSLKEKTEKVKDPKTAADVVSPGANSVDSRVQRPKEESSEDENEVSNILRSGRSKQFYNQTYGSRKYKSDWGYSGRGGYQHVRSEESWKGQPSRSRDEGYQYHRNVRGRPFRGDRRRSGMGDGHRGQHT
Outline: as §1

[9] = molecular target: T5, OTUD5 (UniProt Q96G74)
T5 sequence (whole entry): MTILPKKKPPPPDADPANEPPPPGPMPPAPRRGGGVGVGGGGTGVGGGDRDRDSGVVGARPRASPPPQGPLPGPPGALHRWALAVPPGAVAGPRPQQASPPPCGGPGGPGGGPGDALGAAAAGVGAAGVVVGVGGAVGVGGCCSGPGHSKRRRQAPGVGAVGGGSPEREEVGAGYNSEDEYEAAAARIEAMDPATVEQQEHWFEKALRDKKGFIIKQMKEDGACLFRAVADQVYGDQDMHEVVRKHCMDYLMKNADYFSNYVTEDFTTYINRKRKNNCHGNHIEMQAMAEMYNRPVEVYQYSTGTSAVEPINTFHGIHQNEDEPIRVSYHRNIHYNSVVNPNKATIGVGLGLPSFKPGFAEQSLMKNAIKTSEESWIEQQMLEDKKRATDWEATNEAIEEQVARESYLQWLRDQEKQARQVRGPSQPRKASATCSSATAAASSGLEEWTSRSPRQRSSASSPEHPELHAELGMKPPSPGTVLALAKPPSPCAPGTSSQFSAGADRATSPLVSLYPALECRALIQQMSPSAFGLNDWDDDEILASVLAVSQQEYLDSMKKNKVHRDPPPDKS
Outline: as §1

CN(C)S(=O)(=O)c1ccccc1CNC(=O)CCl
log2 ratio of Biotin-Ahx-Ub-VS probe labelling [1]: 0.242 | log2 ratio of Biotin-Ahx-Ub-VS probe labelling [2]: -0.137 | log2 ratio of Biotin-Ahx-Ub-VS probe labelling [3]: -1.09 (active) | log2 ratio of Biotin-Ahx-Ub-VS probe labelling [4]: -0.0947 | log2 ratio of Biotin-Ahx-Ub-VS probe labelling [5]: 0.29 | log2 ratio of Biotin-Ahx-Ub-VS probe labelling [6]: -0.0283 | log2 ratio of Biotin-Ahx-Ub-VS probe labelling [7]: -0.0251 | log2 ratio of Biotin-Ahx-Ub-VS probe labelling [8]: -0.249 | log2 ratio of Biotin-Ahx-Ub-VS probe labelling [9]: -0.29
